High-throughput results (PubChem)
Shown are actives, neighbours in structure and some others; about 19% of the full set was active somewhere.
IL1B secr inh = inhibitors of inflammasome signaling (IL-1 beta secretion); THP-1 LPS/ATP IL-1B secretion, AlphaLISA, 16 h; hits give low values; activity change, % at 57.5 µM; 4.7% of 360,000 active; AID 743279; in the data active = activity change below about -50%; inconclusive = mostly about -30% to -49%; also: % is scaled to controls: 0 for no effect and ±100 for the full control effect
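THP-1 cells pretreated 1 hr with compounds (up to 57.5 uM final), then stimulated with LPS (250 ng/mL final) plus ATP (1.25 mM final); secreted IL-1B measured by AlphaLISA after 16 hr, decreased signal indicating inhibition.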
MCF10A rereplic = inducers of DNA re-replication in MCF 10A breast cells | MCF 10A DNA re-replication, Hoechst nuclear intensity, 48 h | Potency, µM (highest dose often 46.1 µM), inactives show top-dose activity, positive = re-replication, actives largely listed as activators | 2.9% of 350,000 active; also: potency is read from the fitted curve at half-maximal effect; % of control where 0% means no effect; nearly all actives have a fitted effect of over 50% in size
TDP1 cell CPT = growth inhibition of DT40 Tdp1-/-;hTDP1 cells with camptothecin (screen for TDP1 inhibitors); 12% of 420,000 active; Potency, µM (highest dose often 46.2 µM), without a hit: at the highest dose activity change, negative = growth inhibition, most hits filed as inhibitors; chicken DT40 Tdp1-/-;hTDP1 cells + 20 nM CPT, ATP luminescence, 48 h; also: potency is read from the fitted curve at half-maximal effect; % is scaled to controls: 0 for no effect and ±100 for the full control effect; nearly all actives have a fitted effect of over 55% in size
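Chicken DT40 Tdp1-/- cells complemented with human TDP1, 400 cells/well, exposed to compounds plus 20 nM camptothecin for at least 48 h at 37 C; viability read as ATP content by CellTiter-Glo luminescence.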
BCR signal inh = blocks chronic active B-cell receptor signaling | ABC-DLBCL IkBa-CBG/CBR reporter, luminescence ratio, 4 h | Potency, µM (doses to about 46.1 µM), inactives show at the highest dose activity change, negative = inhibition, most hits filed as inhibitors | 0.05% of 340,000 active | AID 493014; active = well fitted inhibition curve with a large enough effect in the signal ratio, with a control signal flat, not every such curve was filed as active; inconclusive = small, poorly fitted or top-dose-only effect, or effect the other way, or a change in a side signal; the % refers to the signal ratio;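 also: potency is read from the fitted curve at half-maximal effect; plate controls were basal doxycycline-induced cells for no effect and cells given 10 µM MG132 for full effect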
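Compounds up to 46 uM were incubated four hours with TMD8 cells whose green CBG68 luciferase is fused to IkappaBalpha; red CBR luminescence normalised the signal, and concentration-effect curves were fitted to fusion, red and ratio data.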
TDP1 cell noCPT = qHTS for Inhibitors of human tyrosyl-DNA phosphodiesterase 1 (TDP1): qHTS in cells in absence of CPT; DT40 Tdp1-/- hTDP1 cells, no CPT, ATP luminescence, 48 h; Potency, µM (series often up to 46.2 µM), inactives show at the top dose activity change, negative = growth inhibition, actives largely listed as inhibitors; 15% of 420,000 active; AID 686978, 2013; also: potency is read from the fitted curve at half-maximal effect; % is scaled to controls: 0 for no effect and ±100 for the full control effect; nearly all actives have a fitted effect of over 55% in size
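Chicken DT40 Tdp1-/- cells stably complemented with human TDP1 were seeded at 400 cells/well with DMSO in place of 20 nM camptothecin. After compound pinning, cells grew at least 48 hr at 37 °C; viability read by CellTiter-Glo luminescence.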
SW480 rerep = induces DNA re-replication in SW480 colon adenocarcinoma cells; SW480 DNA re-replication, Hoechst DNA content imaging, 48 h; Potency, µM (titrated, usually from 46.1 µM), inactives show top-dose re-replication activation, hits mostly activators; 1.8% of 340,000 active; also: potency is read from the fitted curve at half-maximal effect; % of control where 0% means no effect; nearly all actives have a fitted effect of over 55% in size
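Image-based read-out: total Hoechst fluorescence of nuclei (405 nm excitation, 500-530 nm emission), with hits raising the fraction of high-intensity nuclei. SW480 colon cells incubated 48 hr with compounds at 37 C.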
An asterisk follows results filed as active; i = inactive; ? = inconclusive; · = no result given; ! = a repeat was not active; [ ] = dose if it differs, or a comment. Unless noted, calls follow the shape of the dose curve; as a rule, active = well fitted curve in the direction sought with a large enough effect; inconclusive = small, poorly fitted or top-dose-only effect, or another doubt; inactive = no such curve, though single readings can be large; an effect the other way counts as inactive or inconclusive.

SMILES	IL1B secr inh	MCF10A rereplic	TDP1 cell CPT	BCR signal inh	TDP1 cell noCPT	SW480 rerep
CS(=O)(=O)c1ncc(Cl)c(C(=O)Nc2ccc(OC(F)F)cc2)n1	-99*	5.2µM*	0.82µM*	?	1.2µM*	1.8µM*
Cc1cc(OCCCCOc2ccc(S(N)(=O)=O)c(C)c2)ccc1S(N)(=O)=O	-12	-10%	18µM*	-10%	?	5%
O=C(c1ccco1)N1CCN(c2nc(C3CC3)nc3c2nnn3Cc2ccccc2Cl)CC1	-77*	10%	?	-6%	?	0%
CC(C)NC(=O)c1cc2c(Cl)nc3ccccc3c2s1	·	·	-27%	·	?	·
Cc1ccc(-c2cc(C(=O)Nc3ccccc3C)c3ccccc3n2)o1	5	?	?	?	18µM*	1%
O=C(Cn1c(=O)cnc2ccccc21)NC1CCC(O)CC1 (centres undefined)	6	0%	8%	0%	-8%	-475%
O=C(Cc1ccccc1)Nc1ccc2[nH]ncc2c1	-58*	-3%	-5%	?	5%	-11%
CCOc1ccccc1NC(=O)C1CCCN(c2ncnc3onc(-c4ccc(F)cc4)c23)C1 (centres undefined)	·	·	21µM*	·	23µM*	·
COc1ccc(O)c(C=Nc2cc(NC(C)=O)c(Cl)cc2Cl)c1	11	2%	5%	1%	-13%	-67%
CCOC(=O)N1CCN(C(=O)c2cc3c(=O)n(C)c4ccccc4c3n2C)CC1	-12	10%	21µM*	?	16µM*	-15%
Cc1ccc(CC(=O)NO)cc1	·	·	?	·	-16%	·
N#CCCN(Cc1ccccc1)C(c1ccnc2ccccc12)c1nnnn1-c1ccc2c(c1)OCCO2 (centres undefined)	37	·	?	·	-88%	·
CCN(CC)S(=O)(=O)c1cccc(NC(=O)COC(=O)c2[nH]c(C)c(C(C)=O)c2C)c1	53	·	1.8µM*	·	1µM*	·
COc1ccc(S(=O)(=O)N2CCCCCC2)cc1C(=O)N(C)CC(=O)Nc1ccccc1Br	-23	1%	?	-5%	9.2µM*	2%
COc1ccccc1CNC(=O)C1CCC(CNc2c(N3CCC(C)CC3)c(=O)c2=O)CC1 (centres undefined)	?	1%	-30%	-14%	-21%	-23%
COc1cc(/C=C(\C#N)c2nc3ccccc3[nH]2)c([N+](=O)[O-])cc1OCc1ccccc1	-2	5%	23µM*	3%	18µM*	-8%
O=C(CCC1CCCC1)Nc1cc(Cl)ccc1N1CCOCC1	-57*	23%	?	6%	?	?
NC(=O)C1(N2CCCCC2)CCN(Cc2ccccc2Cl)CC1	-9	16µM*	?	?	-10%	12µM*
Cn1cc(CN2CCc3ccccc3C2)c2ccccc21	-16	?	9.2µM*	?	?	-2%
CCc1c(N)nc(N)nc1Nc1ccc(C)c(C)c1	-8	4%	?	·	15µM*	1%
CCOc1ccccc1NC(=O)c1cc(S(=O)(=O)N2CCOCC2)ccc1C	i	12%	-25%	-1%	-16%	-4%
Cc1ccnc(NC(=O)c2cccc(S(=O)(=O)N3CCN(c4ccccc4)CC3)c2)c1	-13	17%	0%	7%	?	-252%
O=C(NCc1ccccn1)c1cccc(S(=O)(=O)N2CCCCC2)c1	-6	1%	-3%	6%	7%	-12%
Cc1cc(C)n(-c2ccc(C(=O)N3CCc4c(cnc(C)c4CNC(=O)c4ccccc4F)C3)cc2)n1	·	·	-7%[9.04 µM]	·	-10%	·
CCOC(=O)c1c(NC(C)=O)c2c3c(sc2n1Cc1nc(-c2ccccc2C)oc1C)CCCC3	·	·	0%	·	-17%	·
SMILES	IL1B secr inh	MCF10A rereplic	TDP1 cell CPT	BCR signal inh	TDP1 cell noCPT	SW480 rerep
Cc1csc(SCC(=O)Nc2ccccc2[N+](=O)[O-])n1	7	-2%	-7%	?	-15%	-4%
CCOc1ccc(/C=C(\C#N)C(=O)Nc2ccccn2)cc1	-9	8%	-21%	?	-19%	-5%
COCCn1cnc2c(c1=O)c1nc3ccccc3nc1n2/N=C/c1ccc(OC)c(OC)c1	9	1%	18µM*	-4%	16µM*	?
Fc1ccc(-n2ncc3c(N4CCC(Cc5ccccc5)CC4)ncnc32)cc1	·	·	-29%	?	-21%	·
CN(C(=O)CSc1cc(C(=O)c2nccn2C)c2ccccc2n1)c1ccccc1	-56*	29%	15µM*	-11%	18µM*	-79%
C[C@@H]1CN([C@@H](C)CO)C(=O)CCCn2nncc2CO[C@H]1CN(C)C(=O)c1ccc2ccn(C)c2c1	-6	·	9%	·	-1%	·
Cc1cc(C(=O)CSc2nncs2)c(C)n1-c1c(C)n(C)n(-c2ccccc2)c1=O	21	4%	3%	2%	-2%	-1%
Cn1c(Oc2cccc(Cl)c2)nc2c1c(=O)n(Cc1ccccc1Cl)c(=O)n2C	·	·	-20%	·	-27%	·
N#Cc1c(C(F)(F)F)cc(-c2cccs2)nc1SCC(=O)O	0	0%	-23%	?	0%	-3%
N#Cc1c(Cl)nsc1NN	-64*	16%	?	?	?	0%
CC1(C(=O)Nc2cccc3cccnc23)CCN1Cc1ccc(-c2ccccc2)o1 (centres undefined)	33	·	23µM*	·	18µM*	·
O=C(C/C=N\OCc1ccc(Cl)cc1Cl)Nc1ccccc1	-7	-4%	16%	2%	-12%	3%
COc1ccc(NS(=O)(=O)c2ccc3ccccc3c2)c2ncccc12	91	?	8.2µM*	3.2µM*	6.5µM*	15µM*
COc1ccc(OC)c(N(CC(=O)NCc2ccccc2)S(=O)(=O)c2ccc(OC)c(OC)c2)c1	47	1%	21µM*	11%	?	2%
CCc1ccccc1NC(=O)c1nn(-c2ccc(C)cc2)c(=O)c2c1c1ccccc1n2C	·	·	-7%	·	-5%	·
CC(=O)c1ccc(NC(=O)c2noc3c2CSc2ccccc2-3)cc1	·	·	15µM*	·	9.2µM*	·
